Experimental data reported in the supplement of paper PMC10646978.
± gives the standard deviation.

Assays:
Details in all cases: modulator concentration 10 µM
[1] = system: RAW-Dual (murine macrophage reporter line); test: NF-kB reporter (SEAP) activity fold change vs agonist alone; higher = enhanced NF-kB activity
Method in brief: (§1)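 In 384-well plates holding 50 000 RAW-Dual murine macrophage reporter cells per well, compound at 10 μM final was pre-incubated for 1 hour at 37 °C, after which a PRR agonist was added overnight. Supernatant SEAP read with QUANTI-Blue at 620 nm absorbance reported NF-κB, and Lucia luciferase read with QUANTI-Luc luminescence reported IRF. Fold change values come from dividing each reporter signal by the mean of agonist-only control wells on the same plate, averaged over replicate plates with propagated errors.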

[2] = system: RAW-Dual (murine macrophage reporter line); test: IRF reporter (Lucia luciferase) activity fold change vs agonist alone; higher = enhanced IRF activity
Method in brief: as §1

[3] = system: RAW-Dual (murine macrophage reporter line); test: viability score (confluency relative to resting cells, overnight) (fraction); higher = more viable, active = viable (0.7 or more)
Method in brief: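 In 384-well plates, RAW-Dual macrophages received compound at a final 10 μM overnight. Two confluency masks were then made with IncuCyte software from IncuCyte images of all imaged wells. The viability score is defined as confluency relative to resting cells. Passing the cutoff required both masks to lie above 70% of resting cells.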

[4] = agonist: CpG ODN 1826 0.5 ug/mL

Compound	NF-kB reporter [1, 4]	NF-kB reporter ([1]; agonist: LPS 0.1 ug/mL)	NF-kB reporter ([1]; agonist: MPLA […])	IRF reporter ([2]; agonist: 3'3'-cGAMP 10 ug/mL)	IRF reporter ([2]; agonist: LPS 0.1 ug/mL)	IRF reporter ([2]; agonist: MPLA […])	viability score [3]
COc1ccccc1Cn1c(SC)nc2c(-c3ccccc3)c[nH]c2c1=O	1.51 ± 0.064	0.889 ± 0.11	0.997 ± 0.053	0.114 ± 0.0059	1.05 ± 0.19	1.41 ± 0.36	0.948 (active)
COC(=O)C1=CN(CC2CCCO2)C=C(C(=O)OC)C1c1cccc(F)c1 (configuration not stated)	0.948 ± 0.21	0.907 ± 0.084	1.05 ± 0.098	0.868 ± 0.026	1.21 ± 0.19	1.18 ± 0.16	0.954 (active)
CCCC1=NN(c2ccc([N+](=O)[O-])cc2)C(=O)C1=CNC1CC1	0.833 ± 0.066	1.15 ± 0.065	0.934 ± 0.056	0.999 ± 0.043	1.49 ± 0.12	1.18 ± 0.2	1.01 (active)
O=C(O)CCCCCN1C(=O)C(=Cc2cn(-c3ccccc3)nc2-c2cccs2)SC1=S	1.02 ± 0.063	1.12 ± 0.12	1.01 ± 0.059	1.03 ± 0.038	1.27 ± 0.082	1.06 ± 0.11	1 (active)
CCC1(C)CC(CCN)(c2ccc(C)cc2)CCO1 (configuration not stated)	0.826 ± 0.053	1.02 ± 0.08	0.992 ± 0.047	0.822 ± 0.048	0.904 ± 0.06	0.843 ± 0.083	0.962 (active)
N#Cc1c(NC(=O)c2cccc3ccccc23)sc2c1CCCC2	1.67 ± 0.13	0.863 ± 0.073	1.14 ± 0.12	0.616 ± 0.019	1.35 ± 0.18	1.48 ± 0.23	0.879 (active)
COC(=O)C1=C(C)NC(C)=C(C(=O)O[C@@H]2CCCN(Cc3ccccc3)C2)[C@@H]1c1cccc([N+](=O)[O-])c1.Cl	0.323 ± 0.024	0.587 ± 0.034	1.31 ± 0.036	0.31 ± 0.018	1.05 ± 0.12	1.25 ± 0.18	0.997 (active)
Cc1cc(OC2CN(C(=O)Cc3c[nH]c4ccccc34)C2)cc(=O)n1C1CC1	1.1 ± 0.055	1.1 ± 0.091	0.997 ± 0.11	1 ± 0.05	1.2 ± 0.076	1.23 ± 0.12	0.983 (active)
Cc1ccc(N2C(=O)C(=CC3CC=CCC3)SC2=S)cc1 (configuration not stated)	0.652 ± 0.054	0.835 ± 0.039	0.817 ± 0.076	0.397 ± 0.022	1.04 ± 0.075	0.963 ± 0.1	0.973 (active)
CN1C(=O)OC(C)(C)C1=O	1.01 ± 0.12	1.09 ± 0.075	1.05 ± 0.03	1.04 ± 0.17	1.01 ± 0.14	0.957 ± 0.22	1 (active)
CCOC(=O)C1=C(C)NC(C)=C(C(=O)OCC)C1c1ccco1	1.03 ± 0.09	1.01 ± 0.066	1.14 ± 0.087	0.82 ± 0.16	0.999 ± 0.12	0.888 ± 0.28	0.996 (active)
CCS(=O)(=O)N1CC(CC#N)(n2cc(-c3ncnc4[nH]ccc34)cn2)C1	0.943 ± 0.099	1.13 ± 0.091	2.88 ± 0.17	0.189 ± 0.016	0.338 ± 0.035	0.517 ± 0.07	0.506 (inactive)
CC(=O)OC1=C(O)C=CC2C(C)=CC(=O)OC12 (configuration not stated)	0.954 ± 0.12	0.823 ± 0.079	1.04 ± 0.1	0.986 ± 0.034	1.3 ± 0.19	1.47 ± 0.3	1.01 (active)
CN(C)C(=O)c1cc2cnc(Nc3ccc(N4CCNCC4)cn3)nc2n1C1CCCC1	0.832 ± 0.036	0.887 ± 0.11	0.941 ± 0.071	0.987 ± 0.046	1.35 ± 0.29	1.53 ± 0.49	0.711 (active)
CC(C)N(C)CCOC(=O)C(C)(c1ccccc1)c1ccccc1	0.583 ± 0.047	1.03 ± 0.068	0.957 ± 0.11	0.902 ± 0.069	1.09 ± 0.12	0.965 ± 0.17	0.322 (inactive)
COC(=O)CSc1ccc2nnc(-c3ccc(F)cc3)n2n1	1.12 ± 0.088	1.1 ± 0.057	1.06 ± 0.023	0.71 ± 0.05	0.719 ± 0.042	0.803 ± 0.069	1 (active)
NC(=O)c1ccc(I)c([N+](=O)[O-])c1	0.743 ± 0.25	0.842 ± 0.23	0.828 ± 0.046	0.678 ± 0.024	0.905 ± 0.32	1 ± 0.13	0.981 (active)
Cl.Clc1ccc2nsnc2c1NC1=NCCN1	0.8 ± 0.14	0.932 ± 0.14	0.993 ± 0.076	0.791 ± 0.066	0.995 ± 0.17	1.06 ± 0.23	1 (active)
CCCNCC(O)COc1ccccc1C(=O)CCc1ccccc1 (configuration not stated)	0.639 ± 0.086	0.988 ± 0.098	1.21 ± 0.066	0.989 ± 0.07	0.948 ± 0.095	0.869 ± 0.16	0.826 (active)
CSc1nnc(CSc2nc(C)cc(C)n2)n1-c1cccc(C(F)(F)F)c1	0.958 ± 0.041	0.862 ± 0.071	1.17 ± 0.07	0.961 ± 0.053	1.36 ± 0.34	1.37 ± 0.44	0.953 (active)
COc1ccc2cc(CCC(C)=O)ccc2c1	1.23 ± 0.19	1.19 ± 0.56	1.06 ± 0.11	0.931 ± 0.03	1.18 ± 0.45	1.2 ± 0.098	0.95 (active)
O=C(NN=Cc1c(O)ccc2ccccc12)c1ccccc1Br	1.43 ± 0.11	1.24 ± 0.091	1.14 ± 0.092	0.612 ± 0.1	1.05 ± 0.074	0.873 ± 0.057	0.989 (active)
COc1cccc(-n2c(SCc3ccc(F)cc3)nc3c([nH]c4ccccc43)c2=O)c1	0.568 ± 0.034	1.14 ± 0.077	0.693 ± 0.06	0.717 ± 0.033	1.33 ± 0.15	0.902 ± 0.13	0.972 (active)
CCOC(=O)C(CCc1ccccc1)NC1CCc2ccccc2N(CC(=O)O)C1=O.Cl (configuration not stated)	1.13 ± 0.28	1.04 ± 0.072	1.05 ± 0.079	0.967 ± 0.04	1.24 ± 0.15	1.33 ± 0.21	1 (active)
CS(=O)(=O)N(Cc1ccccc1)c1ccc(C(=O)NCCSCc2ccc(Cl)cc2)cc1	0.924 ± 0.099	0.976 ± 0.062	1.01 ± 0.097	1.01 ± 0.028	1.54 ± 0.25	1.13 ± 0.14	1.01 (active)
c1ccc(OCc2nnc(-c3ccccc3)o2)cc1	1.15 ± 0.1	1.19 ± 0.09	1.14 ± 0.037	0.87 ± 0.078	0.937 ± 0.044	0.973 ± 0.076	0.999 (active)
